Laboratory results reported in the supplement of paper PMC4466140.

target: CaNbp2; assay: SPOT peptide array binding signal intensity (averaged, normalized) (arbitrary units (background-subtracted, floor 0; scale differs between SH3 domains)); higher = stronger binding of the SH3 domain to the peptide
Procedure, shortened: (§1)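 Binding signal is given in arbitrary units that differ between domains and is the normalized, background-subtracted spot intensity averaged across replicates. Each GST-SH3 fusion from one of four yeast species was made in E. coli BL21(DE3), purified on glutathione Sepharose and incubated at 10 μg/ml overnight at 4°C on cellulose-bound synthetic 15-mer peptides in which cysteines were replaced by serines. Detection used anti-GST antibody, an HRP anti-mouse secondary and luminol, followed by imaging and Genespotter quantification.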

Binder | SPOT peptide array binding signal intensity
LPPPPPPPPPPPLPQ | 10
FLIKFTPKFPQSIDH | 1020

target: CaRvs167; assay: as above
Procedure, shortened: as §1

Binder | SPOT peptide array binding signal intensity
LPPPPPPPPPPPLPQ | ≤ 0
FLIKFTPKFPQSIDH | 651

target: CaRvs167-3; assay: as above
Procedure, shortened: as §1

Binder | SPOT peptide array binding signal intensity
LPPPPPPPPPPPLPQ | 0.5
FLIKFTPKFPQSIDH | 2160

target: CaSho1; assay: as above
Procedure, shortened: as §1

Binder | SPOT peptide array binding signal intensity
LPPPPPPPPPPPLPQ | 4.5
FLIKFTPKFPQSIDH | 2110

target: CaSla1-D1-D2; assay: as above
Procedure, shortened: as §1

Binder | SPOT peptide array binding signal intensity
LPPPPPPPPPPPLPQ | 5.5
FLIKFTPKFPQSIDH | 43

target: CaSla1-D3; assay: as above
Procedure, shortened: as §1

Binder | SPOT peptide array binding signal intensity
LPPPPPPPPPPPLPQ | 0.5
FLIKFTPKFPQSIDH | 585

target: ScAbp1; assay: as above
Procedure, shortened: as §1

Binder | SPOT peptide array binding signal intensity
LPPPPPPPPPPPLPQ | 2.5
FLIKFTPKFPQSIDH | 7

target: ScBbc1; assay: as above
Procedure, shortened: as §1

Binder | SPOT peptide array binding signal intensity
LPPPPPPPPPPPLPQ | 2.5
FLIKFTPKFPQSIDH | 5.5

target: ScBem1-D1; assay: as above
Procedure, shortened: as §1

Binder | SPOT peptide array binding signal intensity
LPPPPPPPPPPPLPQ | ≤ 0
FLIKFTPKFPQSIDH | 47.5

target: ScBzz1-D1; assay: as above
Procedure, shortened: as §1

Binder | SPOT peptide array binding signal intensity
LPPPPPPPPPPPLPQ | 16
FLIKFTPKFPQSIDH | 224

target: ScBzz1-D2; assay: as above
Procedure, shortened: as §1

Binder | SPOT peptide array binding signal intensity
LPPPPPPPPPPPLPQ | 2
FLIKFTPKFPQSIDH | 611

target: ScCyk3; assay: as above
Procedure, shortened: as §1

Binder | SPOT peptide array binding signal intensity
LPPPPPPPPPPPLPQ | 0.5
FLIKFTPKFPQSIDH | 145

target: ScFus1; assay: as above
Procedure, shortened: as §1

Binder | SPOT peptide array binding signal intensity
LPPPPPPPPPPPLPQ | ≤ 0
FLIKFTPKFPQSIDH | 1850

target: ScHof1; assay: as above
Procedure, shortened: as §1

Binder | SPOT peptide array binding signal intensity
LPPPPPPPPPPPLPQ | 9.25
FLIKFTPKFPQSIDH | 3.25

target: ScHse1; assay: as above
Procedure, shortened: as §1

Binder | SPOT peptide array binding signal intensity
LPPPPPPPPPPPLPQ | 23
FLIKFTPKFPQSIDH | 2710

target: ScLsb1; assay: as above
Procedure, shortened: as §1

Binder | SPOT peptide array binding signal intensity
LPPPPPPPPPPPLPQ | 0.5
FLIKFTPKFPQSIDH | 1

target: ScLsb2; assay: as above
Procedure, shortened: as §1

Binder | SPOT peptide array binding signal intensity
LPPPPPPPPPPPLPQ | ≤ 0
FLIKFTPKFPQSIDH | 9

target: ScLsb3; assay: as above
Procedure, shortened: as §1

Binder | SPOT peptide array binding signal intensity
LPPPPPPPPPPPLPQ | 54
FLIKFTPKFPQSIDH | 706

target: ScLsb4; assay: as above
Procedure, shortened: as §1

Binder | SPOT peptide array binding signal intensity
LPPPPPPPPPPPLPQ | 1.5
FLIKFTPKFPQSIDH | 80

target: ScMyo3; assay: as above
Procedure, shortened: as §1

Binder | SPOT peptide array binding signal intensity
LPPPPPPPPPPPLPQ | 1930
FLIKFTPKFPQSIDH | 15.5

target: ScMyo5; assay: as above
Procedure, shortened: as §1

Binder | SPOT peptide array binding signal intensity
LPPPPPPPPPPPLPQ | 933
FLIKFTPKFPQSIDH | 14

target: ScNbp2; assay: as above
Procedure, shortened: as §1

Binder | SPOT peptide array binding signal intensity
LPPPPPPPPPPPLPQ | 16
FLIKFTPKFPQSIDH | 715

target: ScPex13; assay: as above
Procedure, shortened: as §1

Binder | SPOT peptide array binding signal intensity
LPPPPPPPPPPPLPQ | 41.8
FLIKFTPKFPQSIDH | 86.5

target: ScRvs167; assay: as above
Procedure, shortened: as §1

Binder | SPOT peptide array binding signal intensity
LPPPPPPPPPPPLPQ | ≤ 0
FLIKFTPKFPQSIDH | 47

target: ScSho1; assay: as above
Procedure, shortened: as §1

Binder | SPOT peptide array binding signal intensity
LPPPPPPPPPPPLPQ | ≤ 0
FLIKFTPKFPQSIDH | 2000

target: ScSla1-D1-D2; assay: as above
Procedure, shortened: as §1

Binder | SPOT peptide array binding signal intensity
LPPPPPPPPPPPLPQ | 16.5
FLIKFTPKFPQSIDH | 322

target: ScSla1-D3; assay: as above
Procedure, shortened: as §1

Binder | SPOT peptide array binding signal intensity
LPPPPPPPPPPPLPQ | ≤ 0
FLIKFTPKFPQSIDH | 232

target: SpAbp1-D1; assay: as above
Procedure, shortened: as §1

Binder | SPOT peptide array binding signal intensity
LPPPPPPPPPPPLPQ | 3
FLIKFTPKFPQSIDH | 50.5

target: SpBbc1; assay: as above
Procedure, shortened: as §1

Binder | SPOT peptide array binding signal intensity
LPPPPPPPPPPPLPQ | 0.5
FLIKFTPKFPQSIDH | 27

target: SpBzz1-D1; assay: as above
Procedure, shortened: as §1

Binder | SPOT peptide array binding signal intensity
LPPPPPPPPPPPLPQ | 4870
FLIKFTPKFPQSIDH | 1440

target: SpBzz1-D2; assay: as above
Procedure, shortened: as §1

Binder | SPOT peptide array binding signal intensity
LPPPPPPPPPPPLPQ | 7.5
FLIKFTPKFPQSIDH | 17.8

target: SpCyk3; assay: as above
Procedure, shortened: as §1

Binder | SPOT peptide array binding signal intensity
LPPPPPPPPPPPLPQ | ≤ 0
FLIKFTPKFPQSIDH | 48.5

target: SpHof1; assay: as above
Procedure, shortened: as §1

Binder | SPOT peptide array binding signal intensity
LPPPPPPPPPPPLPQ | ≤ 0
FLIKFTPKFPQSIDH | 662

target: SpHof1-2; assay: as above
Procedure, shortened: as §1

Binder | SPOT peptide array binding signal intensity
LPPPPPPPPPPPLPQ | ≤ 0
FLIKFTPKFPQSIDH | 126

target: SpHof1-3; assay: as above
Procedure, shortened: as §1

Binder | SPOT peptide array binding signal intensity
LPPPPPPPPPPPLPQ | 0.5
FLIKFTPKFPQSIDH | 1580

target: SpHse1; assay: as above
Procedure, shortened: as §1

Binder | SPOT peptide array binding signal intensity
LPPPPPPPPPPPLPQ | 2.25
FLIKFTPKFPQSIDH | 1950

target: SpLsb1; assay: as above
Procedure, shortened: as §1

Binder | SPOT peptide array binding signal intensity
LPPPPPPPPPPPLPQ | ≤ 0
FLIKFTPKFPQSIDH | 11.5

target: SpLsb4; assay: as above
Procedure, shortened: as §1

Binder | SPOT peptide array binding signal intensity
LPPPPPPPPPPPLPQ | ≤ 0
FLIKFTPKFPQSIDH | 610

target: SpMyo1; assay: as above
Procedure, shortened: as §1

Binder | SPOT peptide array binding signal intensity
LPPPPPPPPPPPLPQ | 1520
FLIKFTPKFPQSIDH | 75

target: SpNbp2; assay: as above
Procedure, shortened: as §1

Binder | SPOT peptide array binding signal intensity
LPPPPPPPPPPPLPQ | 2
FLIKFTPKFPQSIDH | 1010

target: SpPex13; assay: as above
Procedure, shortened: as §1

Binder | SPOT peptide array binding signal intensity
LPPPPPPPPPPPLPQ | ≤ 0
FLIKFTPKFPQSIDH | 309

target: SpRvs167; assay: as above
Procedure, shortened: as §1

Binder | SPOT peptide array binding signal intensity
LPPPPPPPPPPPLPQ | 5.33
FLIKFTPKFPQSIDH | 49.8

target: SpSla1-D1-D2; assay: as above
Procedure, shortened: as §1

Binder | SPOT peptide array binding signal intensity
LPPPPPPPPPPPLPQ | 3
FLIKFTPKFPQSIDH | 4

target: SpSla1-D3; assay: as above
Procedure, shortened: as §1

Binder | SPOT peptide array binding signal intensity
LPPPPPPPPPPPLPQ | ≤ 0
FLIKFTPKFPQSIDH | 172

target: AgAbp1; assay: as above
Procedure, shortened: as §1

Binder | SPOT peptide array binding signal intensity
FLIKFTPKFPQSIDH | 11

target: AgBbc1; assay: as above
Procedure, shortened: as §1

Binder | SPOT peptide array binding signal intensity
FLIKFTPKFPQSIDH | 89.8

target: AgBem1-D1; assay: as above
Procedure, shortened: as §1

Binder | SPOT peptide array binding signal intensity
FLIKFTPKFPQSIDH | 681

target: AgBzz1-D1; assay: as above
Procedure, shortened: as §1

Binder | SPOT peptide array binding signal intensity
FLIKFTPKFPQSIDH | 120

target: AgBzz1-D2; assay: as above
Procedure, shortened: as §1

Binder | SPOT peptide array binding signal intensity
FLIKFTPKFPQSIDH | 229

target: AgCyk3; assay: as above
Procedure, shortened: as §1

Binder | SPOT peptide array binding signal intensity
FLIKFTPKFPQSIDH | 165

target: AgFus1; assay: as above
Procedure, shortened: as §1

Binder | SPOT peptide array binding signal intensity
FLIKFTPKFPQSIDH | 1690

target: AgHof1; assay: as above
Procedure, shortened: as §1

Binder | SPOT peptide array binding signal intensity
FLIKFTPKFPQSIDH | 45

target: AgHse1; assay: as above
Procedure, shortened: as §1

Binder | SPOT peptide array binding signal intensity
FLIKFTPKFPQSIDH | 1660

target: AgLsb1; assay: as above
Procedure, shortened: as §1

Binder | SPOT peptide array binding signal intensity
FLIKFTPKFPQSIDH | 2.5

target: AgLsb4; assay: as above
Procedure, shortened: as §1

Binder | SPOT peptide array binding signal intensity
FLIKFTPKFPQSIDH | 1180

target: AgMyo5; assay: as above
Procedure, shortened: as §1

Binder | SPOT peptide array binding signal intensity
FLIKFTPKFPQSIDH | 1.5

target: AgNbp2; assay: as above
Procedure, shortened: as §1

Binder | SPOT peptide array binding signal intensity
FLIKFTPKFPQSIDH | 669

target: AgRvs167; assay: as above
Procedure, shortened: as §1

Binder | SPOT peptide array binding signal intensity
FLIKFTPKFPQSIDH | 15

target: AgSho1; assay: as above
Procedure, shortened: as §1

Binder | SPOT peptide array binding signal intensity
FLIKFTPKFPQSIDH | 814

target: AgSla1-D1-D2; assay: as above
Procedure, shortened: as §1

Binder | SPOT peptide array binding signal intensity
FLIKFTPKFPQSIDH | 524

target: AgSla1-D3; assay: as above
Procedure, shortened: as §1

Binder | SPOT peptide array binding signal intensity
FLIKFTPKFPQSIDH | 33.8

target: CaAbp1-D1; assay: as above
Procedure, shortened: as §1

Binder | SPOT peptide array binding signal intensity
FLIKFTPKFPQSIDH | 172

target: CaAbp1-D2; assay: as above
Procedure, shortened: as §1

Binder | SPOT peptide array binding signal intensity
FLIKFTPKFPQSIDH | 120

target: CaBbc1; assay: as above
Procedure, shortened: as §1

Binder | SPOT peptide array binding signal intensity
FLIKFTPKFPQSIDH | 75

target: CaBem1-D1; assay: as above
Procedure, shortened: as §1

Binder | SPOT peptide array binding signal intensity
FLIKFTPKFPQSIDH | 103

target: CaBzz1-D1; assay: as above
Procedure, shortened: as §1

Binder | SPOT peptide array binding signal intensity
FLIKFTPKFPQSIDH | 819

target: CaBzz1-D2; assay: as above
Procedure, shortened: as §1

Binder | SPOT peptide array binding signal intensity
FLIKFTPKFPQSIDH | 281

target: CaCyk3; assay: as above
Procedure, shortened: as §1

Binder | SPOT peptide array binding signal intensity
FLIKFTPKFPQSIDH | 136

target: CaFus1; assay: as above
Procedure, shortened: as §1

Binder | SPOT peptide array binding signal intensity
FLIKFTPKFPQSIDH | 3550

target: CaHof1; assay: as above
Procedure, shortened: as §1

Binder | SPOT peptide array binding signal intensity
FLIKFTPKFPQSIDH | 6.5

target: CaHse1; assay: as above
Procedure, shortened: as §1

Binder | SPOT peptide array binding signal intensity
FLIKFTPKFPQSIDH | 588

target: CaLsb1; assay: as above
Procedure, shortened: as §1

Binder | SPOT peptide array binding signal intensity
FLIKFTPKFPQSIDH | 10

target: CaLsb4; assay: as above
Procedure, shortened: as §1

Binder | SPOT peptide array binding signal intensity
FLIKFTPKFPQSIDH | 299

target: CaMyo5; assay: as above
Procedure, shortened: as §1

Binder | SPOT peptide array binding signal intensity
FLIKFTPKFPQSIDH | 94
